Experimental data from the supplement of paper PMC11732987, “Enantioselective OTUD7B fragment discovery through chemoproteomics screening and high-throughput optimisation” (Communications Chemistry, 2025).

Tests used:
Test in all cases: log2 ratio of Biotin-Ahx-Ub-VS probe labelling (fragment/DMSO); higher = less target engagement (more negative = stronger competition), active = hit call of the paper (q ≤ 0.05, log2 ratio ≤ -1)
Conditions in all cases: compound concentration: 200 uM; treatment time: 3 h
[1] = molecular target: T1, OTUD6B (UniProt Q8N6M0)
T1 sequence (whole entry): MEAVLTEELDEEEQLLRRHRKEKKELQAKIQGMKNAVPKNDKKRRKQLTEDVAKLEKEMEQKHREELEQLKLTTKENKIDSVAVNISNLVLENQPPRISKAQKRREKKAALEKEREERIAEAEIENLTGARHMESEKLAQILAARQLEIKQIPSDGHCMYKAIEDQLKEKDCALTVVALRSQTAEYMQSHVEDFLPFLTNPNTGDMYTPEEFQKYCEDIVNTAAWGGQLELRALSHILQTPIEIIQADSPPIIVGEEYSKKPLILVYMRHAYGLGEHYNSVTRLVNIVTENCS
Method in brief: (§1)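 Triplicate samples of HEK293T lysate, 495 µg each, received fragment at 200 µM or vehicle for 3 h, followed by Biotin-Ahx-Ub-VS (0.5 µM final) for 1 h. After NeutrAvidin enrichment of labelled DUBs and LysC/trypsin digestion, peptides were run by diaPASEF LC-MS/MS. The values are average log2 fragment/vehicle ratios from global-median-normalised Spectronaut label-free quantities, tested by unpaired t-test on proteins having ≥2 unique peptides.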

[2] = molecular target: T2, OTUD7B (UniProt Q6GQQ9)
T2 sequence (whole entry): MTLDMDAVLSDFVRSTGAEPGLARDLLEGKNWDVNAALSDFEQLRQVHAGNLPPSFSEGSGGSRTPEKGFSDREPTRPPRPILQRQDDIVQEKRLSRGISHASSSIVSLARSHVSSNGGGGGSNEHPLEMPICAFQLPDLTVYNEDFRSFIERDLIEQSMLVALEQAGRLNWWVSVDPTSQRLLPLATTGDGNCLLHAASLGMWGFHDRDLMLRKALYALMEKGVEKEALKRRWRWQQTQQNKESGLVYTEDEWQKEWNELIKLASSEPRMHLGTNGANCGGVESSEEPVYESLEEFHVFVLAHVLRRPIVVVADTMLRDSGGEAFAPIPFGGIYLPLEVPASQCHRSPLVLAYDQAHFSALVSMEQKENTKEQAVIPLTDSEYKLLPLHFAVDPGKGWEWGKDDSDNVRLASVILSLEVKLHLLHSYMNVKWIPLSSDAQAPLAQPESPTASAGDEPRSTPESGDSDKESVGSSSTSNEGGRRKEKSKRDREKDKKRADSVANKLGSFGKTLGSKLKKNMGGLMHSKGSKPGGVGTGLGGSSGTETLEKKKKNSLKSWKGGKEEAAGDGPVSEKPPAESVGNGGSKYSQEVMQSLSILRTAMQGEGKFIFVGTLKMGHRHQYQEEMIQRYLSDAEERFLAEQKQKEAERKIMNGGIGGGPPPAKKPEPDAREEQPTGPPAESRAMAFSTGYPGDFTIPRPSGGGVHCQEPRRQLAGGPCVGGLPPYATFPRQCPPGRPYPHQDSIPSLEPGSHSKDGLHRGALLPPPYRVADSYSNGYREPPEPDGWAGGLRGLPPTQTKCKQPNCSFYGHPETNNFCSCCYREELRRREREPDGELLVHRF
Method in brief: as §1

[3] = molecular target: PRPF8 (UniProt Q6P2Q9)
Method in brief: as §1

[4] = molecular target: T3, PSMD7 (UniProt P51665)
T3 sequence (whole entry): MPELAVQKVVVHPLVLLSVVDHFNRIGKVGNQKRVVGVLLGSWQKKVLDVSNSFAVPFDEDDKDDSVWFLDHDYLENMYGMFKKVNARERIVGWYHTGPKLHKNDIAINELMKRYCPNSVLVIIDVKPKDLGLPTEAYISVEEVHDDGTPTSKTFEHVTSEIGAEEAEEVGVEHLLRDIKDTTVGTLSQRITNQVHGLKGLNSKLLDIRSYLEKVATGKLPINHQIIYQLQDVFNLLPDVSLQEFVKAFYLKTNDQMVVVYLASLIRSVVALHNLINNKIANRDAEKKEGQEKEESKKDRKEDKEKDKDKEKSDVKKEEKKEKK
Method in brief: as §1

[5] = molecular target: UCHL1 (UniProt P09936)
Method in brief: as §1

[6] = molecular target: T4, UCHL3 (UniProt P15374)
T4 sequence (whole entry): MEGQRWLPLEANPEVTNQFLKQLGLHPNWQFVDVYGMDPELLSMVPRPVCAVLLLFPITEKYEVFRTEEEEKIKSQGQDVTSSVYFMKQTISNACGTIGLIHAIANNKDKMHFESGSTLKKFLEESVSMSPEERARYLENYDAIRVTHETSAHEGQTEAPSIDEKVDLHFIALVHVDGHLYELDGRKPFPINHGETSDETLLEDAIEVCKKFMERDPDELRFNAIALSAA
Method in brief: as §1

[7] = molecular target: T5, UCHL5 (UniProt Q9Y5K5)
T5 sequence (whole entry): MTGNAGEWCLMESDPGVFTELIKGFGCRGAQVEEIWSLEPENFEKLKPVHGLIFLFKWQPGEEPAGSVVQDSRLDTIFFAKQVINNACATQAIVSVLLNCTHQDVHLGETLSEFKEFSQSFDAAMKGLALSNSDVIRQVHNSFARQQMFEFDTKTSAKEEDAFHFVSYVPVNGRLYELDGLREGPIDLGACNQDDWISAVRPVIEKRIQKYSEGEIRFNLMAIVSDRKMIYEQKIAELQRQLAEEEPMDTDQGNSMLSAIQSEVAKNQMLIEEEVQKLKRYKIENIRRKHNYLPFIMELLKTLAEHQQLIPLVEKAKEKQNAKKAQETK
Method in brief: as §1

[8] = molecular target: USP10 (UniProt Q14694)
Method in brief: as §1

[9] = molecular target: T6, USP15 (UniProt Q9Y4E8)
T6 sequence (whole entry): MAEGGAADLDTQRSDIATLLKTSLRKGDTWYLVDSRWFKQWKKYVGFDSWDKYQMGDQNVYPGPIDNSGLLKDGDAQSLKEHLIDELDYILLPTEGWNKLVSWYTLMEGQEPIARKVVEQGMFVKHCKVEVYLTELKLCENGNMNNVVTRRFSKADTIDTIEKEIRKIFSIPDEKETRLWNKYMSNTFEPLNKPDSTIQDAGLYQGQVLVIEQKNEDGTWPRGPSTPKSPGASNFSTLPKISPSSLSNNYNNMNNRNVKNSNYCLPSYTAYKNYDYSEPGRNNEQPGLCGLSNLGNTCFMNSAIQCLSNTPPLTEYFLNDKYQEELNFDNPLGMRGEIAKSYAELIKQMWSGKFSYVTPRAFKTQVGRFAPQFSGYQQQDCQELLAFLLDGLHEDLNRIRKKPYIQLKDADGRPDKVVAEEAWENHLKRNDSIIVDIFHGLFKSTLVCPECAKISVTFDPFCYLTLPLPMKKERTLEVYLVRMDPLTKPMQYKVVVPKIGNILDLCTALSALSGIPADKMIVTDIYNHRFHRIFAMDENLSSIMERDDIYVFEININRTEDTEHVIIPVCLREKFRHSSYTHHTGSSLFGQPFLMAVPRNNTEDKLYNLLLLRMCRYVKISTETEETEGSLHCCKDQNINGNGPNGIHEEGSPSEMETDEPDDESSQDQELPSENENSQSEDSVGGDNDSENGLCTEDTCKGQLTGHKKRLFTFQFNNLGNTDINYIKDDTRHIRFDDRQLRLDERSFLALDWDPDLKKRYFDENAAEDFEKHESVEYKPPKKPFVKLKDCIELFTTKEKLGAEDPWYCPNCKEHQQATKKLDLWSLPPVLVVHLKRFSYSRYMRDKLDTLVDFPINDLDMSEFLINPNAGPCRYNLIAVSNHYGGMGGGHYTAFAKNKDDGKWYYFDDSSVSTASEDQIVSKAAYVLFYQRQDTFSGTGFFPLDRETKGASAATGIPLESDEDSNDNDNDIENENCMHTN
Method in brief: as §1

[10] = molecular target: USP16 (UniProt Q9Y5T5)
Method in brief: as §1

Measured: log2 ratio of Biotin-Ahx-Ub-VS probe labelling

Chain of USP16 (Q9Y5T5 whole entry, looked up): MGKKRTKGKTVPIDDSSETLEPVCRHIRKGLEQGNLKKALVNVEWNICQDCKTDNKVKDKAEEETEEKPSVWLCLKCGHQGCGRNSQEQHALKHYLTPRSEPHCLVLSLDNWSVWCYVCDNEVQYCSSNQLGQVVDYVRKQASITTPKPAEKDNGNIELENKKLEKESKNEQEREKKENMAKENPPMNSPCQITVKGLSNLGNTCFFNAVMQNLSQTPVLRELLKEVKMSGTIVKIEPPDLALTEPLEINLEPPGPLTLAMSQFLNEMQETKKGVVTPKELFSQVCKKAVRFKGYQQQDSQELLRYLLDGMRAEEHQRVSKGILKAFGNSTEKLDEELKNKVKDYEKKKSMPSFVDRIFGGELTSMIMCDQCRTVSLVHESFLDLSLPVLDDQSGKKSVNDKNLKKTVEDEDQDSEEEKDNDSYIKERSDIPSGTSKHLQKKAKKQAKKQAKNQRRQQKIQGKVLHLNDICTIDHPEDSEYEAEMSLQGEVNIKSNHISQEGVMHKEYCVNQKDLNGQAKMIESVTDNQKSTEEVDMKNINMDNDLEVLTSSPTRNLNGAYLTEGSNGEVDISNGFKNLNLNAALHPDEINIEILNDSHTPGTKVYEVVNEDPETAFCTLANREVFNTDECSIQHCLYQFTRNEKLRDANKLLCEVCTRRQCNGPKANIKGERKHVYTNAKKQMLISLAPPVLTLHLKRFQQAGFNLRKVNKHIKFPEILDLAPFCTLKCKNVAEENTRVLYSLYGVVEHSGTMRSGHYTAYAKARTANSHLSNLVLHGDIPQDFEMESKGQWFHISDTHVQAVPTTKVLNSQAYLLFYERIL
Chain of UCHL1 (P09936 whole entry, looked up): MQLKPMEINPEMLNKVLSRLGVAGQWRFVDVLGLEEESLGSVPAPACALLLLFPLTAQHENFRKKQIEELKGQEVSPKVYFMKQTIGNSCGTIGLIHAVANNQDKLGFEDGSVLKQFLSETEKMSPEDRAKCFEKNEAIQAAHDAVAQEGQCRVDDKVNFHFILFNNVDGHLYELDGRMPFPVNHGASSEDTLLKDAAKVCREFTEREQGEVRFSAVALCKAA
Chain of USP10 (Q14694 whole entry): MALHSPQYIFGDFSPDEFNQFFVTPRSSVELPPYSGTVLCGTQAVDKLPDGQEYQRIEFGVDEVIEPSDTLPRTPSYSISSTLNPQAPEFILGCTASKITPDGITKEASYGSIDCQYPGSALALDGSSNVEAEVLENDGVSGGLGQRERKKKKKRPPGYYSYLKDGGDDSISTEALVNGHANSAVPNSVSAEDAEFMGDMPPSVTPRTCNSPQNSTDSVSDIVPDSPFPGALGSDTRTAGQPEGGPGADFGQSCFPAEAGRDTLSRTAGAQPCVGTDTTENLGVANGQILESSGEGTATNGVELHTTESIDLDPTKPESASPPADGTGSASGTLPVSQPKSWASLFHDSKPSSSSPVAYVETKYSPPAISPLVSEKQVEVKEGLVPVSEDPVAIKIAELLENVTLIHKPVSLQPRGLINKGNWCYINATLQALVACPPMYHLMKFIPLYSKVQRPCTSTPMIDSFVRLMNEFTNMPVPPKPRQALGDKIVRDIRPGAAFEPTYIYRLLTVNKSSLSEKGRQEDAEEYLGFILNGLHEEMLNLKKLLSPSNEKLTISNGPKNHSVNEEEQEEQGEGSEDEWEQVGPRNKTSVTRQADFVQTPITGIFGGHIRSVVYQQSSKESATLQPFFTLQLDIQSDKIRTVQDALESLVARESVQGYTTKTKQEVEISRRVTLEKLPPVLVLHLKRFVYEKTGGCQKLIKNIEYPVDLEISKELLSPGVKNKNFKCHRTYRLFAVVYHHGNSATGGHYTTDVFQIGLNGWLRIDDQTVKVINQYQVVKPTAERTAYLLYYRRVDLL

CN(C(=O)CCl)c1nc2ccccc2s1
inactive: [1] -0.243 | [2] -0.119 | [3] 0.183 | [4] 0.069 | [5] -0.925 | [6] 0.484 | [7] -0.343 | [8] -0.116 | [9] -0.217 | [10] 0.0425
